High-throughput results: PubChem BioAssay, several laboratories
This is a sample that favours compounds with a hit; in the whole collection about 2.1% have one here.
Ba/F3 V617F tox: reduce viability of Ba/F3 cells dependent on JAK2V617F | 1.1% of 220,000 active | inhibition, % at 5.6 µM | Ba/F3 EpoR-JAK2V617F viability, ATP luminescence;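 active = inhibition above the campaign mean plus 3 SD over all tested compounds, cut at about 24% in these data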;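 note: cytokine-independent growth of Ba/F3 cells driven by EpoR plus mutant JAK2; 0% = DMSO-treated cells and 100% = JAK inhibitor I control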
BaF3 tox: counter-screen for JAK2V617F inhibitors: parental Ba/F3 viability inhibitors; CellTiter-Glo ATP luminescence; inhibition, % at 5.6 µM; 1.1% of 220,000 active; AID 1486;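 active = inhibition above a per-campaign cutoff, the mean inhibition of all tested compounds plus 3 SD, cut at about 27% in these data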;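 note: 0% = DMSO wells and 100% = JAK Inhibitor I control wells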
IEC-6 tox: counter-screen for KLF5 inhibitors: cytotoxicity in IEC-6 cells; 0.78% of 290,000 active; IEC-6 cytotoxicity, luminescence viability; AID 1825; inhibition, % at 5 µM; in the data active = inhibition above about 22%;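 note: 0% = plate median of test compound wells and 100% = cytotoxic reference compound wells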
KLF5 inhibitor: kruppel-like factor 5 inhibition; 0.23% of 290,000 active; DLD-1 KLF5 promoter-luciferase reporter, luminescence; AID 1700; inhibition, % at 5 µM;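 active = inhibition above a per-plate limit of that plate's mean compound inhibition plus 3 SD, cut at about 60% in these data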;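 note: 0% = DMSO wells and 100% = LY294002 at 200 µM; higher means less KLF5 promoter-driven luciferase light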
aSyn 5UTR inh: 5' untranslated region of α-synuclein, MLPCN primary screen | 0.82% of 300,000 active | inhibition, % (tested at 7.5 µM) | alpha-synuclein 5'UTR reporter, inhibitor activity; in the data active = inhibition above about 60%; inconclusive = no clear call, values can overlap the other calls;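 note: H4 neuroglioblastoma cells stably carrying SNCA 5'UTR luciferase fusion; 0% = DMSO wells and 100% = positive control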
APP transl inh: APP translation inhibition | inhibition, % at 2 µM | 0.82% of 190,000 active | SH-SY5Y APP 5'UTR-luciferase reporter, luminescence | AID 1285;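 active = inhibition above a set limit, derived from the sample mean plus 3 SD, cut at about 45% in these data; inconclusive = one replicate passes the limit while the other fails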
* = called active by the depositor; ? = inconclusive; / = no result given.

SMILES | Ba/F3 V617F tox | BaF3 tox | IEC-6 tox | KLF5 inhibitor | aSyn 5UTR inh | APP transl inh
Cc1ccc2oc(/N=C(\N)NC(=O)C(C)(C)C)nc2c1 | -1 | 2 | 4 | 44 | 96* | /
CN(C)C(=O)c1ccc(-c2cc(C(F)(F)F)n(C)n2)s1 | 2 | 2 | -1 | -13 | -9 | /
COc1ccc(-c2cn3cc(C)ccc3n2)cc1F | 6 | 8 | 9 | -4 | 77* | -147
Cc1[nH]c2ccccc2c1-c1nc2ccccc2[nH]1 | 11 | 30* | 4 | -7 | -78 | 7
Cc1ccc(NC(=S)N=Nc2c(O)n(C)c3ccc(S(=O)(=O)N4CCOCC4)cc23)cc1C | -1 | 2 | -3 | 8 | 77* | 70*
Brc1ccc(N/N=C(/N=Nc2nn[nH]n2)c2ccccc2)cc1 | 11 | 8 | 10 | 43 | 97* | 58*
CSc1nc(Oc2ccc3ccccc3c2)c2sccc2n1 | -3 | -3 | 1 | -4 | 82* | -13
C=CCNC(=S)/N=c1/ccccn1CC | 15 | 29* | -6 | 9 | 3 | /
O=C(O)CCC(=O)N1CCN(S(=O)(=O)c2ccc3ccccc3c2)CC1 | / | / | -3 | -2 | 2 | /
O=C(Nc1ccc(Cl)c(Cl)c1)Nc1nccs1 | 73* | 71* | 78* | 33 | -64 | /
CCN(CC)c1ccc(/C=N/NC(=O)c2ccco2)c(O)c1 | 0 | 1 | 22 | -82 | 11 | /
O=C(Nc1ccccc1N1CCOCC1)c1cnccn1 | -3 | 3 | 1 | 15 | 16 | 17
O=C(C[n+]1cc(-c2ccccc2)n2c1CCCCC2)c1ccc(Cl)cc1 | 53* | 56* | 1 | -3 | -6 | 2
Cc1ccc2scc(CN3CCCC3)c2c1 | / | / | / | / | -44 | /
COCCN(C(=O)CSc1n[nH]c(-c2ccccc2)n1)c1c(N)n(CC(C)C)c(=O)[nH]c1=O | / | / | / | / | 4 | /
Cc1ccc(-c2nc(CSCC(=O)N3CCN(c4ccccn4)CC3)c(C)o2)cc1 | -3 | 7 | -1 | -18 | 22 | 12
C=C1CCC(C)C(C)(CCC2=CCOC2=O)C/C=C\C=C/1C(=O)O (centres undefined) | / | / | / | / | -10 | /
COc1ccc(Nc2nc3cc(C)ccc3cc2C#N)c(OC)c1 | -3 | 3 | -3 | 0 | 10 | 92*
CC1=Nc2cc(C(=O)NCCCOC(C)C)ccc2Sc2ccccc21 | 1 | 4 | 8 | -30 | -29 | 1
COc1ccc(C=O)cc1OS(=O)(=O)c1ccc(NC(C)=O)cc1 | 2 | 2 | 10 | 26 | 17 | -2
CCN(CC)c1ccc(/C=N/NC(=O)c2ccco2)cc1 | 6 | 10 | 9 | -64 | -39 | 49*
Cc1cc(NC(=O)COC(=O)C2CCN(S(=O)(=O)c3ccccc3)CC2)c([N+](=O)[O-])cc1C | / | / | 7 | -7 | -5 | /
COc1cccc(NS(=O)(=O)NC(=O)c2c(C)[nH]c3ccccc23)c1 | / | / | -6 | 14 | -33 | /
COc1ccc(Cl)cc1NC(=O)c1sc2nc(C)nc(N3CCOCC3)c2c1C | / | / | 3 | -7 | 36 | /
CN1/C(=C\C(=O)C[n+]2ccc3ccccc3c2)C(C)(C)c2ccccc21 | 41* | 42* | 2 | 22 | -31 | -20
SMILES | Ba/F3 V617F tox | BaF3 tox | IEC-6 tox | KLF5 inhibitor | aSyn 5UTR inh | APP transl inh
Fc1ccc(-c2ncc3ccccn23)cc1 | -3 | 3 | -2 | -48 | -101 | -2
Oc1ccc(Br)cc1/C=N/NC(=S)NCCc1ccccc1 | / | / | -3 | -9 | 20 | /
COC(=O)c1cccc(Cn2nnc3ccccc3c2=O)c1 | -3 | -2 | 0 | -13 | 12 | -5
CCOc1ccc(S(=O)(=O)N2CN3CCN(C3)C2)cc1 | / | / | -2 | -34 | -8 | /
O=C(O)CCCn1cc(NC(=O)COc2ccccc2)cn1 | / | / | -1 | -28 | -32 | /
Cc1ccc(/C=C2/Sc3ccc(C(=O)NCCN4CCOCC4)cc3NC2=O)cc1 | / | / | 4 | -19 | -13 | /
COc1ccc(-c2csc(NC(=O)C3CSC4(C)CCC(=O)N34)n2)c(OC)c1 (centres undefined) | / | / | / | / | 3 | /
COc1ccc(S(=O)(=O)Nc2cc(Sc3ncn[nH]3)c(O)c3ccccc23)cc1 | 90* | 87* | 13 | 89* | / | 9
CCn1c([N+](=O)[O-])nc2c1c(=O)[nH]c(=O)n2C | 8 | -2 | 2 | 1 | 4 | 1
CCO[C@@H]1OC(C(=O)NCc2nc3ccccc3[nH]2)=C[C@H](C(C)(C)C)[C@H]1CCCO | / | / | / | / | 85* | /
Nc1ccc2nc3c(c(Cl)c2c1)CCCC3 | 17 | 63* | 3 | -26 | -88 | /
O=C(NCCc1csc(-c2cccnc2)n1)c1ccco1 | -4 | 96* | 4 | -27 | 13 | 3
Cc1ccc(CN2CCN(/N=C/c3ccc(C(=O)O)cc3)CC2)c(C)c1 | 8 | 53* | 7 | -4 | 11 | -12
CC1=C(C(=O)Nc2cccc(F)c2)C(c2ccsc2)C2=C(CC(C)(C)CC2=O)N1 (centres undefined) | 81* | 49* | 67* | 28 | 19 | 60*
C=CCNCc1ccc(C(=O)NCCCCCCC)cc1[N+](=O)[O-] | / | / | / | / | 3 | /
CCC(=O)NC(=S)NNC(=O)c1ccc(OC)cc1 | 2 | 4 | 0 | -23 | 19 | -12
CC1(C)CC(=O)C2=C(C1)N(CC1CCCO1)C(=O)NC2(C(F)(F)F)C(F)(F)F (centres undefined) | -2 | 38* | -2 | -14 | 10 | 7
O=C(Cn1cnc2ccccc2c1=O)NCCC(=O)Nc1ccccc1C(F)(F)F | / | / | -2 | -12 | -11 | /
Clc1ccc(-n2cc(-c3ccc(Br)cc3)[n+]3c2CCCCC3)cc1 | 55* | 60* | -3 | -20 | 2 | /
CC1CCN(CCNC(=O)c2ccc3c(=O)n(Cc4ccc(Cl)cc4)c(=S)[nH]c3c2)CC1 | / | / | -3 | -6 | 98* | /
CN(C)S(=O)(=O)N1CCN(CC(O)COc2ccc(-c3ccccc3)cc2)CC1 (centres undefined) | / | / | -5 | -16 | 6 | /
Cc1cc(N2CCCC2=O)ccc1S(=O)(=O)NC1CCCCC1 | / | / | 10 | 3 | 17 | /
Cc1ccc(C(=O)c2cc([N+](=O)[O-])ccc2N2CCOCC2)cc1 | 5 | 5 | 2 | 10 | 92* | 93*
CCCCCCc1cc2cc(C(=O)Nc3ccccc3)c(=O)oc2cc1O | -3 | 2 | 3 | -43 | 92* | 15
Cc1ccc2nc(NC(=O)CSCC(=O)OCC(=O)c3ccc(Br)cc3)sc2c1 | -1 | 6 | 2 | 0 | 83* | 6
